Consider 56 compounds from PubChem BioAssay AID1745847 (National Center for Advancing Translational Sciences (NCATS), 2022).

Molecules are shown by their SMILES. Hit rate of the full screen: of about 2,100 compounds, about 670 (32%) were called active. Another 50% or so got no clear call; they are omitted. Some of the results follow. Values without a mark were called inactive. The call rests on the fitted dose curve; in most records, active means well fitted inhibition curve with a large enough effect; inconclusive means small, poorly fitted or top-dose-only effect; inactive means no such curve, though single readings can be large or run the other way.
On the % scale 0 is the no-effect control and ±100 the full control effect; potency means the concentration at half of the fitted maximal effect.

This test is described as follows: CMV-Luciferase Counterscreen for Inhibitors of ATXN expression. Further: nearly all actives have a fitted effect of over 55% in size. As to conditions: HEK-293 CMV-luciferase reporter, luminescence, 24 h; series mostly up to 57.5 µM.
In the case of `COc1ccc(Cc2nnc(N/N=C/c3ccccc3O)[nH]c2=O)cc1OC`, the Potency was 1.41 µM (active).
For `CCn1c2ccccc2c2cc(NC(=O)COC(=O)c3cccc(S(=O)(=O)NC)c3)ccc21`, the Potency entry is “inactive”.
Still for that read-out and setting: the result for `OCCNc1c2ccccc2nc2ccccc12` reads 20 µM (active); that for `Cc1cc[n+](C(C)C(=O)c2ccc(-c3ccccc3)cc2)cc1` (stereo unspecified), 10 µM (active).
In the case of `COc1cccc2c1C(CO)N1C(C#N)C3CC(C(=O)O)C(C1C2)N3C` (stereo unspecified), the Potency result is “inactive”.
With `CN(C)CCCN(C(=O)c1ccco1)c1nc2cc3c(cc2s1)OCO3`, the Potency entry is “inactive”.
`COc1ccc(C(=O)NCC(=O)N/N=C/c2ccc([N+](=O)[O-])s2)cc1OC`: the Potency was 12.6 µM (active).
Turning to `NC(=O)c1cccc(-c2ccnc3c2CC(C(=O)Nc2cccc(C(F)(F)F)c2)O3)c1` (stereo unspecified), the Potency was 3.98 µM (active).
In the case of `Cc1cc2nc(-c3nnnn3Cc3ccccc3)c(=O)[nH]c2cc1C`, the activity change, negative = inhibition was -9.85% [at 11.4 µM].
For `CC(SC(C)C(=O)NN=Cc1cccc(Cl)c1)C(=O)NN=Cc1cccc(Cl)c1` (stereo unspecified), the activity change, negative = inhibition is -24.3% [at 11.4 µM].
For `O=C(N/N=C/c1ccccc1O)c1cccc(C(F)(F)F)c1`, the Potency is 0.501 µM (active).
As for `O=C1c2cccc3c([N+](=O)[O-])ccc(c23)C(=O)N1c1ccc(Cl)cn1`, the Potency is 20 µM (active).
For the compound `NNC(=O)/C(=N/Nc1ccccc1)S(=O)(=O)c1ccc(Cl)cc1`, the Potency is 3.55 µM (active).
On the same count and under the same terms, as for `Cc1c(N/N=C(\C#N)C(=O)c2ccccc2)c(=O)n(-c2ccccc2)n1C`, the figure is 3.98 µM (active); as for `CC(=O)Nc1ccc(C(=O)N/N=C/c2cc(Br)cc(Br)c2O)cc1`, 11.2 µM (active).
Same read-out and setting: as for `CCOC(=O)c1c(SCCN2CCCCC2)n(-c2ccccc2)c(=S)n(-c2ccccc2)c1=O`, the figure is 22.4 µM (active); as for `COC(=O)N/N=C/c1cn(CC(C)COc2ccccc2)c2ccccc12` (stereo unspecified), 17.8 µM (active).
`O=C(Nc1cccc2cccnc12)c1csc(COCCO)n1`: the Potency result was “inactive”.
On the same count and under the same terms, the result for `S=C(Nc1cc(Cl)ccc1Oc1ccccc1)N1CCN(c2ccccn2)CC1` reads 17.8 µM (active); that for `O=C(N/N=C/c1cc([N+](=O)[O-])ccc1O)c1cccc2cc[nH]c12`, 2.82 µM (active); that for `Cc1ccccc1S(=O)(=O)Cc1ccc(C(=O)N2CCN(c3cccc(C)c3C)CC2)o1`, 3.98 µM (active).
For the compound `O=C(Nc1cccc2c1CCCC2)c1cc([N+](=O)[O-])ccc1Cl`, the Potency is 6.31 µM (active).
Turning to `Cc1cc(C2=NNC(=NC3CC3)SC2)c(C)n1-c1ccccc1F`, the Potency is 0.631 µM (active).
Turning to `CCOc1ccccc1NC(=O)N1CCC(c2nc3ccccc3[nH]2)CC1`, the activity change, negative = inhibition was 28.9% [at 11.4 µM].
`CCCC(=O)NC(c1ccc(C)cc1)c1ccc2cccnc2c1O` (stereo unspecified): the Potency was 2 µM (active).
With `Cc1cc(C)c(S(=O)(=O)/N=C2\C=C(Nc3ccc(C(=O)O)cc3)C(=O)c3ccccc32)c(C)c1`, the Potency was 1.58 µM (active).
On the same count and under the same terms, as for `Cc1ccc(C)c(S(=O)(=O)N2CCN(c3ncnc4sccc34)CC2)c1`, the figure is 1.41 µM (active); as for `Cn1c(CO)cnc1S(=O)(=O)Cc1ccc([N+](=O)[O-])cc1`, “inactive”; as for `O=C(CCN1CCN(c2ccccc2)CC1)N/N=C/c1ccccc1O`, 0.501 µM (active).
Consider `Cc1ccc(NS(=O)(=O)c2ccc(NC(=O)C(C)Sc3ccc(Cl)cc3)cc2)c(C)c1` (stereo unspecified), for which the Potency is 25.1 µM (active).
As for `C/C(=N\NC(=O)C(C)n1nc(C)c([N+](=O)[O-])c1C)c1ccccc1O` (stereo unspecified), the Potency was 2.51 µM (active).
As for `COc1ccccc1N(CC(=O)N/N=C(\C)c1ccccc1O)S(=O)(=O)c1ccc(C)cc1`, the Potency was 11.2 µM (active).
Turning to `N#Cc1c(Oc2ccc3ccccc3c2)sc(C(=O)c2ccccc2)c1N`, the Potency was 14.1 µM (active).
On to `Cc1ccccc1C(=O)N/N=C/c1ccc([N+](=O)[O-])s1`, for which the Potency is 11.2 µM (active).
With `OC(c1cc(-c2cccc(Cl)c2)nc2ccccc12)C1CCCCN1` (stereo unspecified), the Potency was 22.4 µM (active).
Same read-out and setting: the result for `CCC(CC)C(=O)c1c[nH]c(C(=O)NCc2ccccn2)c1` reads “inactive”; that for `N#Cc1cc2c(=O)n3ccccc3nc2n(-c2ccccc2Cl)c1=O`, “inactive”.
Consider `COc1ccc(Cn2c(-c3ccc(C)cc3)c[n+]3ccccc23)cc1`, for which the Potency is 1 µM (active).
Take `O=C(/C=C/c1ccccc1[N+](=O)[O-])c1ccccc1Br`: the activity change, negative = inhibition was 44.2% [at 11.4 µM].
As for `Oc1ccc(Cl)c2cccnc12`, the Potency result is “inactive”.
As to `COc1cccc2c1C(=O)C=C(C)C2=O`, the Potency was 22.4 µM (active).
For `Cc1ccc(NC(=O)c2cnc(N3CCN(c4ccccn4)CC3)c3ccccc23)c(Br)c1`, the Potency is 14.1 µM (active).
As to `COC(=O)c1c(NC(=O)/C=C/C(=O)O)sc(C)c1-c1ccc(C(C)C)cc1`, the Potency is 14.1 µM (active).
As for `Cc1ccc(SCCC(=O)N/N=C/c2ccccc2O)cc1`, the Potency is 1.78 µM (active).
`Cc1nn(C)c(C)c1NC(=O)CSc1nc(Cc2ccccc2)nc2c1cnn2-c1ccccc1`: the activity change, negative = inhibition is -7.1% [at 11.4 µM].
Consider `CC(=O)N1c2ccc(S(=O)(=O)N3CCC(C(=O)Nc4cccc(C(F)(F)F)c4)CC3)cc2CC1C` (stereo unspecified), for which the Potency was 8.91 µM (active).
With `CC1(C(=O)Nc2cnc3ccccc3c2)CCN1C(=O)c1ccccc1CCc1ccccc1` (stereo unspecified), the Potency was 28.2 µM (active).
Take `CCN(CC)CCCNc1nc2ccccc2c2nc(-c3ccncc3)nn12`: the Potency is 12.6 µM (active).
As to `Cn1c(SCC(=O)N/N=C/c2ccc([N+](=O)[O-])s2)nnc1-c1ccccc1`, the Potency is 22.4 µM (active).
With `CO[C@@]12[C@@H]3N[C@@H]3CN1C1=C(C(=O)C(N)=C(C)C1=O)[C@@H]2COC(N)=O`, the activity change, negative = inhibition was 10.2% [at 11.4 µM].
Turning to `Cc1cc(C)c2c(CC(=O)Nc3ccc(Cl)cn3)coc2c1`, the activity change, negative = inhibition is 21.1% [at 11.4 µM].
Consider `Brc1cnc2nc(SCc3nc4ccccc4[nH]3)[nH]c2c1`, for which the activity change, negative = inhibition is 361% [at 11.4 µM].
With `Cc1ccc(-n2c(-c3ccccc3)c[n+]3c2CCc2ccccc2-3)c(C)c1`, the Potency was 0.794 µM (active).
Same read-out and setting: as for `O=c1c2c(nc3c(-c4ccc(Cl)cc4)c[nH]n13)CCCC2`, the figure is 0.891 µM (active).
Turning to `COc1ccc(/C=C/C(=O)c2cc3cccc(OC)c3oc2=O)cc1`, the Potency result was “inactive”.
For `COc1cc(Nc2ncc3c(n2)CCN(C(=O)Nc2ccc(C(C)C)cc2)C3)cc(OC)c1OC`, the activity change, negative = inhibition was -3.4% [at 11.4 µM].
